# Reference: PubChem BioAssay
# Calls of active or inactive are those of the source. Unless noted, the rule behind the calls is not given here.
# How the values were obtained:
# [1] = tested on: XIP peptide (Xip251-270) binding; assay: small-molecule binders of XIP peptide, primary screen, biochemical, small-molecule microarray, fluorescence 635/667 nm, 0.1 µg/mL protein (AID 1182); conditions: fluorescent protein binding, 635 nm, higher = more signal, called active from +8 up or from −8 down
# XIP peptide (Xip251-270) = assay: small-molecule binders of XIP peptide, primary screen, biochemical, small-molecule microarray, fluorescence 635/667 nm, 0.5 µg/mL protein (AID 1183); conditions: small-molecule microarray binding, fluorescence 635 nm; higher = more signal
# [2] = Plasmodium falciparum growth inhibition, primary screen, strain 3D7, DAPI fluorescence, 100 nL (AID 1184);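 note: parasites grown inside human red blood cells in medium with human serum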; conditions: P. falciparum 3D7 growth, 3 d, higher = more signal
# [3] = molecular target: Homeobox protein Hox-A13 (Mus musculus) (UniProt Q62424); assay: inhibitors of HoxA13-DNA binding, primary screen, biochemical, fluorescence polarization, labeled oligonucleotide (AID 1185); conditions: 15 min, higher = more signal, called active from +8 up or from −8 down
# [4] = inhibitors of hydroxyurea-induced Chk1 phosphorylation, primary screen, imaging, HeLa, phospho-Chk1 antibody, percent positive cells (AID 1186); conditions: hydroxyurea-induced phospho-Chk1 immunofluorescence imaging, higher = more signal
# [5] = inhibitors of hydroxyurea-induced Chk1 phosphorylation, primary screen, imaging, HeLa, phospho-Chk1 nuclear intensity (AID 1187); conditions: hydroxyurea-induced phospho-Chk1 immunofluorescence imaging, higher = more signal
# Sequence of Homeobox protein Hox-A13 (Mus musculus) (Q62424 whole entry, looked up): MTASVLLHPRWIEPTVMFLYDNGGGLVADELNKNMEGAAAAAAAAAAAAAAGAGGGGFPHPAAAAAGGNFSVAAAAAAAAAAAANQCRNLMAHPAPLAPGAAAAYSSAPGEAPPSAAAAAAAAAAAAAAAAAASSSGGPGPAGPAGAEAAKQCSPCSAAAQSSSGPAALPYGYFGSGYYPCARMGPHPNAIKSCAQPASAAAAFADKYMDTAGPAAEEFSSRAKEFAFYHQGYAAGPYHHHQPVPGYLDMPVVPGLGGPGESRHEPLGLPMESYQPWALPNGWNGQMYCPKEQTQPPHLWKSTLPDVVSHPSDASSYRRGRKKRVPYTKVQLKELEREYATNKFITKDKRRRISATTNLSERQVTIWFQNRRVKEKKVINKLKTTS
Structure (SMILES),composite z-score [1],composite z-score (XIP peptide (Xip251-270)),z-score [2],z-score [3],z-score [4],z-score [5]
CC(C)(C)OC(=O)CC[C@@]1(C(=O)O)N=C(c2ccc(OCCCO)cc2)O[C@@H]1c1ccccc1,0.0877 (inactive),0.84,0.274,-2.94 (inactive),-0.0016 (inactive),0.18 (inactive)
COc1ccc(NN2C(C(O)c3ccco3)C=CC3C(=O)N(C4CCCCC4)C(=O)C32)cc1 (configuration not stated),0.902 (inactive),0.68,-0.244,-3.76 (inactive),-0.266 (inactive),-0.504 (inactive)
CC=CC(O)C1C=CC2C(=O)N(C)C(=O)C2N1N1CCCCC1 (configuration not stated),0.102 (inactive),0.759,0.884,-7.38 (inactive),0.436 (inactive),-0.297 (inactive)
COc1ccc([Si](C)(C)[C@H]2[C@H](CCn3cc(CCO)nn3)O[C@@]3(C(=O)N(Cc4ccc(N5C(=O)c6cccc7cccc5c67)cc4)c4ccccc43)[C@@H]2C)cc1,0.146 (inactive),0.625,-2.28,-3.7 (inactive),-0.771 (inactive),-0.923 (inactive)
COC(=O)[C@@]1(Cc2ccc(F)cc2)[C@H]2c3cc(C(=O)N4CCCC4)n(CCc4c[nH]c5ccc(OC)cc45)c3C[C@H]2CN1C(=O)c1ccccc1,0.804 (inactive),0.727,-1.74,-3.53 (inactive),-0.371 (inactive),-0.199 (inactive)
C[C@]1(C(=O)NCCN2CCOCC2)c2ccccc2C(=O)N(Cc2ccc(OC(F)(F)F)cc2)[C@H]1c1ccc(CO)cc1,-0.0513 (inactive),0.466,-1.08,-4.78 (inactive),-0.198 (inactive),-0.0723 (inactive)
C=CC[C@]1(C(=O)N(C)C)N=C(c2ccc(OCCCO)cc2)O[C@H]1c1ccccc1N=[N+]=[N-],0.845 (inactive),0.382,-1.8,-3.37 (inactive),-0.22 (inactive),-0.0961 (inactive)
COc1ccc([Si](C)(C)[C@H]2[C@H](CCn3cc([C@H](O)c4ccccc4)nn3)O[C@@]3(C(=O)N(Cc4ccc(N5CCOC5=O)cc4)c4ccccc43)[C@@H]2C)cc1,-0.47 (inactive),0.103,-2.29,-2.28 (inactive),-0.138 (inactive),-0.0848 (inactive)
CC(C)c1ccc(NN2C(C(O)c3ccco3)C=CC3C(=O)N(c4ccccc4)C(=O)C32)cc1 (configuration not stated),0.938 (inactive),0.849,-0.107,-3.14 (inactive),-0.881 (inactive),-1.03 (inactive)
C=CC[C@@]1(C(=O)O)N=C(c2ccc(OCCCO)cc2)O[C@@H]1c1ccccc1,0.759 (inactive),0.994,-0.441,-4.13 (inactive),-0.106 (inactive),-0.0411 (inactive)
C=CC[C@H](OC(=O)Nc1ccc(OC)cc1)c1ccc(O)c2ccccc12,-0.104 (inactive),0.616,-1.36,-0.0657 (inactive),0.936 (inactive),0.821 (inactive)
Cc1ccc(C(C)CC(O)C2C=CC3C(=O)N(c4ccccc4)C(=O)C3N2Nc2ccc(C(C)C)cc2)o1 (configuration not stated),0.195 (inactive),0.691,0.0472,-3.2 (inactive),0.527 (inactive),0.482 (inactive)
CN1C(=O)C2C=CC(C(O)c3c(F)cccc3Cl)N(Nc3ccccc3)C2C1=O (configuration not stated),-0.108 (inactive),0.324,1.04,-3.42 (inactive),0.563 (inactive),0.463 (inactive)
CO[C@H]1O[C@H](CO)[C@@H](OC(=O)c2ccc(Br)cc2)[C@@H]2OC(=O)[C@@H](Cc3ccc4ccccc4c3)C/C=C/C[C@H](Cc3ccc4ccccc4c3)C(=O)O[C@@H]12,1.08 (inactive),0.266,-0.0936,-5.67 (inactive),-0.555 (inactive),-0.449 (inactive)
CC(C)CNC(=O)[C@@H]1c2ccccc2C(=O)N(Cc2cc(F)cc(C(F)(F)F)c2)[C@H]1c1ccc(CO)cc1,1.02 (inactive),0.891,0.204,-3.02 (inactive),-0.478 (inactive),-0.515 (inactive)
O=C(CS)NCCCCCCNC(=O)[C@H]1C[C@H]2C(=O)N[C@@H](Cc3ccccc3)C(=O)N2[C@H]1c1cccc(OCCO)c1,0.168 (inactive),0.825,0.107,-1.03 (inactive),-0.0078 (inactive),0.671 (inactive)
CC(C)C[C@@H]1NC(=O)[C@H]2C[C@@H](C(=O)NCCCCCC[N+](C)(C)C)[C@@H](c3cccc(OCCO)c3)N2C1=O,0.506 (inactive),0.748,-0.411,-5.33 (inactive),-0.481 (inactive),-0.503 (inactive)
